PubChem BioAssay (Tox21)
“And” between values parts separate entries of the source, which are not always exact repeats. Identical values can stand only once. Results filed as inconclusive are left out. The source made the active and inactive calls. Unless noted, the call rests on the fitted dose curve.

Molecular target: Peroxisome proliferator-activated receptor gamma (Homo sapiens) (UniProt P37231)
Assay: qHTS assay to identify small molecule antagonists of the peroxisome proliferator-activated receptor gamma (PPARg) signaling pathway (AID 743191); further: nearly all actives have a fitted effect of over 30% in size
Details: HEK293H PPARg-UAS-bla, beta-lactamase ratio, antagonist, 17 h; series mostly up to 62.6 µM
Outline: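 GeneBLAzer PPARg UAS-bla HEK293H cells, 5 h post-plating, exposed to compounds 17 h at 37C. LiveBLAzer B/G FRET substrate added for 1 h at room temperature; beta-lactamase reporter read by fluorescence intensity.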
Potency means the concentration at half of the fitted maximal effect.

Peroxisome proliferator-activated receptor gamma (Homo sapiens), sequence (P37231 whole entry, looked up): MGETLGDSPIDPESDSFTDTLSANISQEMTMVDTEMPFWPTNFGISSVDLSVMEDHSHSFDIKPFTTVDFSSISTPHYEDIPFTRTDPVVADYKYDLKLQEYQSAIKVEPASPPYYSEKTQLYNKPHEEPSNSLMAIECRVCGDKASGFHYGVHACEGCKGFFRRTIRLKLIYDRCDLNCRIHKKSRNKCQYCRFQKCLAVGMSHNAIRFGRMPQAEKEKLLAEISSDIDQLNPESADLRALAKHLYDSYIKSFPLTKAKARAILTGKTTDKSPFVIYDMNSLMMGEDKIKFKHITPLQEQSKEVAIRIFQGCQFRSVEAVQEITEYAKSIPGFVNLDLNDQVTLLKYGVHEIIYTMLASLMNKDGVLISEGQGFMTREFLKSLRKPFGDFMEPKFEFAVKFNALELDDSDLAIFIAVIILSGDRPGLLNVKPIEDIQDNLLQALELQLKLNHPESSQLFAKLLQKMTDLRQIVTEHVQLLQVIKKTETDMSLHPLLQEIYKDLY

Row | Compound | Potency
1 | Fc1ccc(Oc2ccnc3cc(Cl)cc(Cl)c23)cc1 | inactive
2 | CC(c1ccc(O)cc1)c1ccc(O)cc1 | 36.5 µM (active)
3 | CC(=O)/C=C/c1ccc2c(c1)OCO2 | 12.4 µM (active)
4 | COP(=S)(OC)Oc1cc(Cl)c(Br)cc1Cl | 43.6 µM (active)
5 | Cc1c(Cl)c(=O)oc2cc(OP(=O)(OCCCl)OCCCl)ccc12 | inactive
6 | CCCN(CCC)c1c([N+](=O)[O-])cc(S(N)(=O)=O)cc1[N+](=O)[O-] | 37 µM (active)
7 | Oc1ccc(C(=C(Cl)Cl)c2ccc(O)cc2)cc1 | 17.3 µM (active)

System: not listed separately
Assay: qHTS assay to identify small molecule antagonists of the peroxisome proliferator-activated receptor gamma (PPARg) signaling pathway - cell viability counter screen (AID 743194; active means well fitted cell-killing curve with a large enough effect in the repeat runs; further: nearly all actives have a fitted effect of over 55% in size)
Details: PPARg-bla HEK293H viability, CellTiter-Glo luminescence, 17 h; Potency: co-treated with 50 nM rosiglitazone unless noted; series mostly up to 62.6 µM
Outline: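 Cytotoxicity counter screen in PPARg-bla HEK293H cells, same wells as reporter assay. Compounds plus 50 nM rosiglitazone (final) for 17 h at 37 C, then viability read by CellTiter-Glo luminescence.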

Row | Compound | Potency
8 | O=CC(Br)(Br)Br | 6.14 µM (active)
9 | OC(c1ccc(Cl)cc1)(c1ccc(Cl)cc1)C(Cl)(Cl)Cl | 15.5 µM (active)
10 | O=C(CCl)Nc1ccccc1 | 15.5 µM (active)
11 | Cn1cc(C2=C(c3cn(C4CCN(Cc5ccccn5)CC4)c4ccccc34)C(=O)NC2=O)c2ccccc21 | inactive
12 | CC(c1ccc(O)cc1)c1ccc(O)cc1 | inactive
13 | O=C(CCCN1CCC2(CC1)C(=O)NCN2c1ccccc1)c1ccc(F)cc1 | inactive
14 | CC(=O)/C=C/c1ccc2c(c1)OCO2 | inactive
15 | c1ccc(Nc2ccc3ccccc3c2)cc1 | inactive
16 | COP(=S)(OC)Oc1cc(Cl)c(Br)cc1Cl | 34.7 µM (active)
17 | CCOCCOC(C)=O | inactive
18 | O=c1c(C2CC(c3ccc(-c4ccc(Br)cc4)cc3)Cc3ccccc32)c(O)sc2ccccc12 (centres undefined) | 13.3 µM (active)
19 | Cc1c(Cl)c(=O)oc2cc(OP(=O)(OCCCl)OCCCl)ccc12 | inactive
20 | Nc1ccccc1C(=O)Oc1ccc2ccccc2c1 | inactive
21 | CC1(C)C(/C=C(\Cl)C(F)(F)F)C1C(=O)OC(C#N)c1cccc(Oc2ccccc2)c1 (centres undefined) | inactive
22 | CC(=O)OC1(c2ccccc2)CCN(CCc2ccccc2)CC1 | inactive
23 | CCCN(CCC)c1c([N+](=O)[O-])cc(S(N)(=O)=O)cc1[N+](=O)[O-] | 58.6 µM (active)
24 | O=C(O)C1C2CCC(O2)C1C(=O)O (centres undefined) | inactive
25 | O=c1[nH]c2ccccc2n1CCCN1CCC(n2c(=O)[nH]c3cc(Cl)ccc32)CC1 | inactive
26 | Oc1c(Br)c(Br)c(Br)c(Br)c1Br | 49.3 µM (active)
27 | C=CCC1=C(C)C(OC(=O)C2C(C=C(C)C)C2(C)C)CC1=O (centres undefined) | 58.3 µM (active)
28 | CCOc1cc(C(C)(C)C)ccc1C1COC(c2c(F)cccc2F)=N1 (centres undefined) | 11.8 µM (active)
29 | Cc1ccc(OP(=O)(Oc2ccccc2)Oc2ccccc2)cc1 | inactive
30 | COc1ccc(N)cc1N | 21 µM (active)
31 | ClC1=C(Cl)C2(Cl)C3C(Cl)C(Cl)CC3C1(Cl)C2(Cl)Cl (centres undefined) | 24.5 µM (active)
32 | CC(C)CC(C)Nc1ccc(Nc2ccccc2)cc1 (centres undefined) | 42.9 µM (active)
33 | C[C@H]1O[C@@H](O[C@H]2[C@@H](O)C[C@H](O[C@H]3[C@@H](O)C[C@H](O[C@H]4CC[C@@]5(C)[C@H](CC[C@@H]6[C@@H]5CC[C@]5(C)[C@@H](C7=CC(=O)OC7)CC[C@]65O)C4)O[C@@H]3C)O[C@@H]2C)C[C@H](O)[C@@H]1O | 7.8 nM (active) and 33.5 nM (active)

System: not listed separately
Assay: qHTS assay for small molecule agonists of the antioxidant response element (ARE) signaling pathway (AID 743202; active means well fitted activation curve with a large enough effect in the signal ratio in the repeat runs, not every such curve was filed as active; the % refers to the signal ratio)
Details: HepG2 ARE-bla reporter, beta-lactamase FRET, 16 h; series mostly up to 73.3 µM
Outline: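 Agonist mode reporter screen: HepG2 cells with ARE-controlled beta-lactamase are incubated with test compounds for 16 h at 37 C, and beta-lactamase activity is measured as fluorescence of cleaved B/G FRET substrate.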

Row | Compound | Potency
34 | O=CC(Br)(Br)Br | 1.72 µM (active)
35 | CC(C)C1CCC(Cc2ccc(Cl)cc2)C1(O)Cn1cncn1 (centres undefined) | 15.2 µM (active)
36 | O=C(CCl)Nc1ccccc1 | 4.33 µM (active)
37 | Fc1ccc(Oc2ccnc3cc(Cl)cc(Cl)c23)cc1 | 12.2 µM (active)
38 | CC(c1ccc(O)cc1)c1ccc(O)cc1 | 25.6 µM (active)
39 | O=C(CCCN1CCC2(CC1)C(=O)NCN2c1ccccc1)c1ccc(F)cc1 | 2.98 µM (active)
40 | Cc1c(Cl)c(=O)oc2cc(OP(=O)(OCCCl)OCCCl)ccc12 | inactive
41 | Nc1ccccc1C(=O)Oc1ccc2ccccc2c1 | 21.7 µM (active)
42 | CC1(C)C(/C=C(\Cl)C(F)(F)F)C1C(=O)OC(C#N)c1cccc(Oc2ccccc2)c1 (centres undefined) | inactive
43 | O=c1[nH]c2ccccc2n1CCCN1CCC(n2c(=O)[nH]c3cc(Cl)ccc32)CC1 | inactive
44 | Oc1ccc(C(=C(Cl)Cl)c2ccc(O)cc2)cc1 | 24.3 µM (active)
45 | CCOc1cc(C(C)(C)C)ccc1C1COC(c2c(F)cccc2F)=N1 (centres undefined) | 5.88 µM (active)

System: not listed separately
Assay: qHTS assay for small molecule agonists of the antioxidant response element (ARE) signaling pathway - cell viability counter screen (AID 743203); further: nearly all actives have a fitted effect of over 55% in size
Details: ARE-bla HepG2 viability, CellTiter-Glo luminescence, 16 h; series mostly up to 73.3 µM
Outline: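 Seeded at 2,000 cells/well, ARE-bla HepG2 cells were incubated 5 hrs before compound addition. After 16 hrs of treatment at 37C with 5% CO2, CellTiter-Glo reagent was added and luminescence read 30 min later.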

Row | Compound | Potency
46 | O=CC(Br)(Br)Br | 54.3 µM (active)
47 | CC(c1ccc(O)cc1)c1ccc(O)cc1 | inactive
48 | CC(=O)/C=C/c1ccc2c(c1)OCO2 | inactive
49 | CCOCCOC(C)=O | inactive
50 | O=c1c(C2CC(c3ccc(-c4ccc(Br)cc4)cc3)Cc3ccccc32)c(O)sc2ccccc12 (centres undefined) | 33.5 µM (active)
51 | Cc1c(Cl)c(=O)oc2cc(OP(=O)(OCCCl)OCCCl)ccc12 | inactive
52 | Nc1ccccc1C(=O)Oc1ccc2ccccc2c1 | inactive
53 | CC1(C)C(/C=C(\Cl)C(F)(F)F)C1C(=O)OC(C#N)c1cccc(Oc2ccccc2)c1 (centres undefined) | inactive
54 | CC(=O)OC1(c2ccccc2)CCN(CCc2ccccc2)CC1 | inactive
55 | COc1cccc2c1C(=O)c1c(O)c3c(c(O)c1C2=O)C[C@@](O)(C(=O)CO)CC3OC1CC(N2CCOC(OC)C2)C(O)C(C)O1 (some centres undefined) | 9.44 µM (active)
56 | BrC(Br)C(Br)(Br)Br | 54.8 µM (active)
57 | O=c1[nH]c2ccccc2n1CCCN1CCC(n2c(=O)[nH]c3cc(Cl)ccc32)CC1 | inactive
58 | Oc1c(Br)c(Br)c(Br)c(Br)c1Br | 24.5 µM (active)
59 | C=CCC1=C(C)C(OC(=O)C2C(C=C(C)C)C2(C)C)CC1=O (centres undefined) | 51.5 µM (active)
60 | O=C(O)COc1nc(Cl)c(Cl)cc1Cl | inactive
61 | O=C(CCl)C(Cl)Cl | 61.7 µM (active)
62 | COc1ccc(N)cc1N | 19.9 µM (active) and 29.4 µM (active)
63 | ClC1=C(Cl)C2(Cl)C3C(Cl)C(Cl)CC3C1(Cl)C2(Cl)Cl (centres undefined) | 61.1 µM (active)
64 | C[C@H]1O[C@@H](O[C@H]2[C@@H](O)C[C@H](O[C@H]3[C@@H](O)C[C@H](O[C@H]4CC[C@@]5(C)[C@H](CC[C@@H]6[C@@H]5CC[C@]5(C)[C@@H](C7=CC(=O)OC7)CC[C@]65O)C4)O[C@@H]3C)O[C@@H]2C)C[C@H](O)[C@@H]1O | 10.9 nM (active) and 6 nM (active)
